Activity calls are given as the source filed them. Unless noted, how the calls were made is not given here.
Columns and labels:
[1] = resazurin metabolic signal in HepG2 cells – cell-based, resazurin fluorescence, 24 h, PK04 Diversity Set, profiling panel (AID 1172); conditions: HepG2 viability, higher = more signal
[2] = budding yeast growth changes without added modifier – OD600, strain BY4716, 24 h, basal condition, primary screen (AID 1173); conditions: S. cerevisiae BY4716 growth, OD600, 24 h; higher = more signal, called active from +8 up or from −8 down
[3] = viability profiling in MM1S myeloma cells – cell-based, resazurin fluorescence, basal, 24 h, PK04 Diversity Set, profiling panel (AID 1174); conditions: higher = more signal, called active from +8 up or from −8 down;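 further: MM1S multiple myeloma cell line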
[4] = biological target: Dihydroorotate dehydrogenase (quinone), mitochondrial (Plasmodium falciparum (isolate 3D7)) (UniProt Q08210); assay: inhibition of P. falciparum DHODH – biochemical, C-terminal His tag, absorbance 600 nm, primary screen (AID 1175); conditions: PfDHODH enzyme, DCIP absorbance 600 nm; higher = more signal, called active from +8 up or from −8 down;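 further: recombinant parasite enzyme with a five histidine tag at its C terminus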
[5] = inhibition of PAO1 biofilm formation – strain PAO1, LB-PBS medium, absorbance 600 nm, primary screen (AID 1176); conditions: P. aeruginosa PAO1 growth/biofilm, A600, 12 h; higher = more signal
[6] = growth modulation of vineyard yeast isolate – strain RM11-1a, OD600, basal, 24 h, primary screen (AID 1177);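 further: cultures grown under basal conditions with no added stressor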; conditions: S. cerevisiae RM11-1a growth, OD600, 24 h; higher = more signal, called active from +8 up or from −8 down
[7] = growth of efflux-deficient E. coli DRC39 – strain DRC39, OD650, 24 h, E. coli filamentation inducers, primary screen (AID 1178);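 further: growth measured as culture turbidity by optical density at 650 nm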; conditions: E. coli DRC39 acrAB, higher = more signal, called active from +8 up or from −8 down
[8] = growth of efflux-deficient E. coli DRC39 – strain DRC39, OD650, 48 h, E. coli filamentation inducers, primary screen (AID 1179);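 further: screen aims at cell division blockers that make cells filament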; conditions: E. coli DRC39 delta-acrAB growth, higher = more signal, called active from +8 up or from −8 down
[9] = viability profiling in RPMI8226 myeloma cells – cell-based, resazurin fluorescence, basal, 24 h, PK04 Diversity Set, profiling panel (AID 1180); conditions: higher = more signal;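 further: RPMI8826 multiple myeloma cell line at 5000 cells per well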
[10] = biological target: E3 ubiquitin-protein ligase XIAP (Homo sapiens) (UniProt P98170); assay: small molecules binding XIAP protein – biophysical, small-molecule microarray, fluorescence 635 nm, primary screen (AID 1181); conditions: higher = more signal;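 further: score merges 667 nm emission and signal to noise over triplicate slides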
[11] = test system: XIP peptide (Xip251-270) binding; assay: XIP fragment 251-270 binding compounds – biochemical, small-molecule microarray, fluorescence 635/667 nm, 0.1 µg/mL protein, primary screen (AID 1182); conditions: fluorescent protein binding, 635 nm, higher = more signal, called active from +8 up or from −8 down
XIP peptide (Xip251-270) = assay: compounds binding XIP fragment 251-270 – biochemical, small-molecule microarray, fluorescence 635/667 nm, 0.5 µg/mL protein, primary screen (AID 1183); conditions: fluorescence 635 nm, higher = more signal
[12] = blood-stage malaria parasite viability loss – strain 3D7, DAPI fluorescence, 100 nL, primary screen (AID 1184);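 further: parasites grown inside human red blood cells in medium with human serum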; conditions: P. falciparum 3D7 growth, 3 d, higher = more signal
[13] = biological target: Homeobox protein Hox-A13 (Mus musculus) (UniProt Q62424); assay: disruptors of Hoxa13 oligonucleotide interaction – biochemical, fluorescence polarization, labeled oligonucleotide, primary screen (AID 1185); conditions: Hoxa13:DNA binding, 15 min, higher = more signal, called active from +8 up or from −8 down
[14] = blockers of DNA damage checkpoint Chk1 activation – imaging, HeLa, hydroxyurea, phospho-Chk1 antibody, percent positive cells, primary screen (AID 1186); conditions: hydroxyurea-induced phospho-Chk1 immunofluorescence imaging, higher = more signal
[15] = blockers of DNA damage checkpoint Chk1 activation – imaging, HeLa, hydroxyurea, phospho-Chk1 nuclear intensity, primary screen (AID 1187); conditions: hydroxyurea-induced phospho-Chk1 immunofluorescence imaging, higher = more signal

Dihydroorotate dehydrogenase (quinone), mitochondrial (Plasmodium falciparum (isolate 3D7)), sequence (Q08210 whole entry, looked up): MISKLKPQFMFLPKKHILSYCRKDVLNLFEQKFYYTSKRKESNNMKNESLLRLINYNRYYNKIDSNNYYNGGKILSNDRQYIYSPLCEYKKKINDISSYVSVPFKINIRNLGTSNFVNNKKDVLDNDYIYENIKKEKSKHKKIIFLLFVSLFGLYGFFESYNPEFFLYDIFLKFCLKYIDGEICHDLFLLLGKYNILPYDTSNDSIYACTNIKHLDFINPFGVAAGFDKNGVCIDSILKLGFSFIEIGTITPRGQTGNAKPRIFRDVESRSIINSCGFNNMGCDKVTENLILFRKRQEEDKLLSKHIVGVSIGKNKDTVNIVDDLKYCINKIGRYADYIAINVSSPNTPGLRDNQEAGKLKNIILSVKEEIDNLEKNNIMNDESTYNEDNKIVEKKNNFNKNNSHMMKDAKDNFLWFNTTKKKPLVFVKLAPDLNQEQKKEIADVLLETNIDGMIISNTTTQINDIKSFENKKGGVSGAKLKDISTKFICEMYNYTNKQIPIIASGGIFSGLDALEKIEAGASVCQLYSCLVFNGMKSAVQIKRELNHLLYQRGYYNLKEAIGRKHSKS
E3 ubiquitin-protein ligase XIAP (Homo sapiens), sequence (P98170 whole entry, looked up, the tested form may be a part): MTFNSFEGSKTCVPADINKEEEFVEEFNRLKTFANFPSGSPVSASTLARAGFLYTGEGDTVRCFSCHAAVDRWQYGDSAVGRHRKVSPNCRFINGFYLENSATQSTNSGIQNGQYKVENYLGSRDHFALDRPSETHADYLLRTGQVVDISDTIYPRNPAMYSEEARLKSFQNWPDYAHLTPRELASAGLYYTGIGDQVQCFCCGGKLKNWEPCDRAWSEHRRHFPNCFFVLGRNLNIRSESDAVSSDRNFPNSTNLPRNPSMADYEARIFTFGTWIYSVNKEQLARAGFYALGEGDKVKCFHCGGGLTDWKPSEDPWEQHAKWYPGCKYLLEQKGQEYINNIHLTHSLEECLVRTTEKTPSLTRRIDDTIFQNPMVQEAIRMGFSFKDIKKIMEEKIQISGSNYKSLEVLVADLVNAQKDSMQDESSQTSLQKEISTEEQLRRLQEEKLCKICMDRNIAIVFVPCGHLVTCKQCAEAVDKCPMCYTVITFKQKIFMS
Homeobox protein Hox-A13 (Mus musculus), sequence (Q62424 whole entry, looked up): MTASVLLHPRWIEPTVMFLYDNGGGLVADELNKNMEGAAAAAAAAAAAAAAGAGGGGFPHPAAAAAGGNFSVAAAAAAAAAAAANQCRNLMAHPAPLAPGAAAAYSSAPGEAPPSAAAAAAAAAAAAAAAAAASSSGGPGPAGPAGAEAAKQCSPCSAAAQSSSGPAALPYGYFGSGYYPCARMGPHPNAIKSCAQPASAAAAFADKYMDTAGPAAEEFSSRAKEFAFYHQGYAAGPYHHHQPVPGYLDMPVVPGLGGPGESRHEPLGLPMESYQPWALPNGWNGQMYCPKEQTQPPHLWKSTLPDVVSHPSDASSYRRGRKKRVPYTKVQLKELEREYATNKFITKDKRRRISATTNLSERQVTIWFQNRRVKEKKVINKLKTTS

Row | Structure (SMILES) | z-score [1] | z-score [2] | z-score [3] | composite z-score [4] | z-score [5] | z-score [6] | z-score [7] | z-score [8] | z-score [9] | composite z-score [10] | composite z-score [11] | composite z-score (XIP peptide (Xip251-270)) | z-score [12] | z-score [13] | z-score [14] | z-score [15]
1 | CCOC(=O)C[C@H]1[C@H](OC(=O)c2ccc(C(=O)c3ccccc3)cc2)[C@@H](NC(=O)c2ccc3ccccc3c2)c2cc(OCCCO)ccc2N1C(=O)c1ccccc1 | -0.55 | -0.592 (inactive) | -0.377 (inactive) | -0.46 (inactive) | 0.055 (inactive) | -0.617 (inactive) | 0.347 (inactive) | 0.212 (inactive) | -0.539 | -0.0367 | 1.39 (inactive) | 0.444 | 1.45 | -0.683 (inactive) | 0.451 (inactive) | 0.0368 (inactive)
2 | C=CCC(OC(C)=O)[C@@H]1[C@@H](N(Cc2cc3ccccc3o2)C(=O)c2ccc(C)cc2)c2cc(OCCCO)ccc2N1C(=O)Cc1ccc2ccccc2c1 (stereo partly drawn) | 0.85 | 0.0206 (inactive) | -0.589 (inactive) | 0.507 (inactive) | -0.501 (inactive) | 0.554 (inactive) | 0.964 (inactive) | 1.08 (inactive) | 0.305 | 0.162 | -0.303 (inactive) | -0.419 | -0.429 | -1.45 (inactive) | 0.0151 (inactive) | 0.0749 (inactive)
3 | C[C@]1(C(=O)NCCN2CCOCC2)c2ccccc2C(=O)N(Cc2ccc(OC(F)(F)F)cc2)[C@H]1c1ccc(CO)cc1 | 0.209 | -0.427 (inactive) | -0.191 (inactive) | -0.277 (inactive) | 0.0435 (inactive) | -0.393 (inactive) | 0.815 (inactive) | 0.121 (inactive) | 0.206 | -0.0663 | -0.0513 (inactive) | 0.466 | -1.08 | -4.78 (inactive) | -0.198 (inactive) | -0.0723 (inactive)
4 | CCCC=C(CCC)[C@@H](NP(=O)(c1ccccc1)c1ccccc1)c1ccc(C(F)(F)F)cc1 | 1.02 | 0.534 (inactive) | 0.839 (inactive) | 0.0197 (inactive) | -0.511 (inactive) | -0.359 (inactive) | 0.3 (inactive) | -0.93 (inactive) | 0.495 | 0.328 | -0.185 (inactive) | 0.258 | -0.591 | -1.19 (inactive) | 0.272 (inactive) | -0.0984 (inactive)
5 | C=CCN1Cc2ccccc2C[C@@]2(N=C(c3ccc(OCCCO)cc3)O[C@H]2c2ccccc2)C1=O | 0.211 | -5.82 (inactive) | -3.09 (inactive) | -0.13 (inactive) | 0.535 (inactive) | 0.0893 (inactive) | -0.137 (inactive) | 0.468 (inactive) | -4.81 | -0.031 | 0.247 (inactive) | 0.691 | -2.09 | -3.98 (inactive) | -0.468 (inactive) | -0.399 (inactive)
6 | C=C(CCCC)/C(=C/C[C@@H](OC(C)=O)c1ccc(CO)o1)c1cc(C(=O)OC)ccc1OC | -0.345 | -1.63 (inactive) | -0.493 (inactive) | -2.63 (inactive) | 1.23 (inactive) | 0.0168 (inactive) | -0.122 (inactive) | -0.194 (inactive) | 0.0716 | -0.0367 | 0.207 (inactive) | 0.778 | -0.597 | -4.83 (inactive) | 0.19 (inactive) | 0.471 (inactive)
7 | C=CC[C@]1(C(=O)N(C)C)N=C(c2ccc(OCCCO)cc2)O[C@H]1c1ccccc1N=[N+]=[N-] | 0.146 | 0.136 (inactive) | -1.54 (inactive) | 0.25 (inactive) | 0.286 (inactive) | 0.446 (inactive) | -0.0751 (inactive) | -0.179 (inactive) | -1.32 | 0.121 | 0.845 (inactive) | 0.382 | -1.8 | -3.37 (inactive) | -0.22 (inactive) | -0.0961 (inactive)
8 | CC[C@@H]1[C@H]2C3C(=O)N(CC)C(=O)C3CC(=O)[C@H]2[C@H](c2ccc(C)cc2)N1S(=O)(=O)c1ccc(C)cc1 (stereo partly drawn) | -0.881 | 0.252 (inactive) | -0.25 (inactive) | -0.0972 (inactive) | -0.144 (inactive) | 0.561 (inactive) | -0.339 (inactive) | 0.25 (inactive) | -0.695 | -0.119 | 0.117 (inactive) | 0.643 | -0.915 | -4.84 (inactive) | 0.2 (inactive) | -0.264 (inactive)
9 | CCCCN1CC=CC23O[C@@H]4C=CCOC(=O)[C@@H]4[C@H]2C(=O)N(CCCO)[C@@H]3C1=O (stereo partly drawn) | -1.09 | -0.233 (inactive) | -0.788 (inactive) | -0.284 (inactive) | -0.193 (inactive) | 0.164 (inactive) | -1.33 (inactive) | -1.28 (inactive) | -0.848 | 0.106 | 0.769 (inactive) | -0.374 | -1.81 | -4.48 (inactive) | -0.247 (inactive) | -0.169 (inactive)
10 | O=C(O)[C@H]1C[C@H]2C(=O)N3CCC[C@H]3C(=O)N2[C@H]1c1cccc(OCCO)c1 | 1.32 | -0.361 (inactive) | 0.209 (inactive) | -0.117 (inactive) | -0.695 (inactive) | 0.43 (inactive) | 0.481 (inactive) | 0.896 (inactive) | 0.268 | -0.0901 | 0.25 (inactive) | 0.335 | -0.0612 | -3.62 (inactive) | -0.217 (inactive) | 0.0679 (inactive)
11 | COCCOC(=O)N1C(=O)[C@@]2(c3cc(C#CCNC(N)=O)ccc31)[C@H](C(=O)N1CCCCCCC1)[C@H]1C(=O)O[C@H](c3ccccc3)[C@H](c3ccccc3)N1[C@@H]2c1ccc(O)cc1 | -0.515 | -0.129 (inactive) | -0.97 (inactive) | -0.376 (inactive) | 0.0442 (inactive) | 0.786 (inactive) | -0.5 (inactive) | -0.719 (inactive) | -0.928 | 0.0614 | 0.328 (inactive) | 0.46 | 0.178 | 0.172 (inactive) | 0.0004 (inactive) | 0.132 (inactive)
12 | Cc1c(NC(=O)/C(C#N)=C/C=C/c2ccc(N(C)C)cc2)c(=O)n(-c2ccccc2)n1C | 0.29 | -0.312 (inactive) | 0.514 (inactive) | -0.186 (inactive) | -0.103 (inactive) | -0.246 (inactive) | 1.78 (inactive) | -0.202 (inactive) | 1.08 | 0.0899 | 1.41 (inactive) | 0.7 | -0.46 | -13.8 (active) | 0.348 (inactive) | 0.996 (inactive)
13 | COCC(=C=CC[C@H](O)c1cccc(OCCO)c1)C[C@H](O)c1ccccn1 | 1.51 | 1.65 (inactive) | 0.959 (inactive) | -0.672 (inactive) | 0.437 (inactive) | 1.07 (inactive) | 1.38 (inactive) | 1.23 (inactive) | 1.66 | -0.0453 | 0.198 (inactive) | 0.157 | -0.737 | -4.27 (inactive) | -0.028 (inactive) | 0.745 (inactive)
14 | Cc1ccc(S[C@]2(C(=O)O)CC(=O)N(Cc3ccccc3Cl)[C@@H]2c2ccc(CO)cc2)cc1 | -0.739 | -0.399 (inactive) | -0.465 (inactive) | 0.0962 (inactive) | 1.42 (inactive) | 0.573 (inactive) | 0.21 (inactive) | 0.224 (inactive) | 0.148 | -0.0749 | 0.084 (inactive) | -0.0477 | -1.34 | -2.09 (inactive) | -0.181 (inactive) | -0.207 (inactive)
15 | CCOC(=O)C1=C[C@@H](c2ccccc2)N(S(=O)(=O)c2ccc(C)cc2)[C@H]1c1cccc(Cl)c1 | -0.663 | 1.7 (inactive) | -0.848 (inactive) | -0.184 (inactive) | -0.169 (inactive) | 2.1 (inactive) | -0.823 (inactive) | -0.777 (inactive) | -1.64 | -0.221 | 0.526 (inactive) | 0.803 | -2.03 | 0.587 (inactive) | 0.289 (inactive) | 0.284 (inactive)
16 | Cc1ccc(S[C@]2(C(=O)NC(C)C)CC(=O)N(Cc3ccccc3C(F)(F)F)[C@@H]2c2ccc(CO)cc2I)cc1 | 0.105 | -5.85 (inactive) | -1.86 (inactive) | -1.47 (inactive) | 0.27 (inactive) | -2.43 (inactive) | 0.221 (inactive) | 0.201 (inactive) | -2.09 | -0.126 | 0.136 (inactive) | 0.582 | -1.14 | -1.9 (inactive) | 0.0101 (inactive) | 0.293 (inactive)
17 | CN(C)C(=O)[C@]1(CCC(=O)OC(C)(C)C)N=C(c2ccc(OCCCO)cc2)O[C@@H]1c1ccccc1 | -0.0109 | -0.0261 (inactive) | 0.352 (inactive) | -0.19 (inactive) | 0.248 (inactive) | 0.0653 (inactive) | 0.0325 (inactive) | -0.384 (inactive) | 0.448 | -0.0773 | 0.454 (inactive) | 0.116 | 0.201 | -5.58 (inactive) | -0.0091 (inactive) | 0.277 (inactive)
18 | C=CCN1C(=O)[C@@]2(CCC(=O)OC(C)(C)C)N=C(c3ccc(OCCCO)cc3)O[C@H]2c2ccccc21 | -0.648 | -1.23 (inactive) | -3.26 (inactive) | 0.407 (inactive) | 1.77 (inactive) | -0.169 (inactive) | 0.636 (inactive) | -0.242 (inactive) | -4.47 | 0.21 | 0.841 (inactive) | 0.473 | -1.95 | -0.861 (inactive) | -0.239 (inactive) | -0.351 (inactive)

Source: PubChem BioAssay
